# Laboratory results reported in PubChem BioAssay AID588753 (Vanderbilt Specialized Chemistry Center, 2011).
# Active and inactive are the calls of the source. No rule for the calls is given here.
# Assay: PubChem AID 588753
# Settings: Ricerca radioligand binding panel, % inhibition, at 10 µM, stronger effect = higher value
compound,measurement,setting,value
C[C@@H](NC(=O)c1ccc(C#Cc2cccc(F)c2)cn1)C(C)(C)O,inhibition,L-type Ca channel DHP site,22%
same,inhibition,NMDA phencyclidine site,25%
same,inhibition,adenosine A2a binding,12%
same,inhibition,adrenergic alpha1A binding,18%
same,inhibition,,8% (inactive)
same,inhibition,dopamine transporter binding,8%
same,inhibition,hERG binding,-2%
same,inhibition,leukotriene CysLT1 binding,17%
same,inhibition,norepinephrine transporter binding,9%
same,inhibition,purinergic P2XY binding,24%
same,inhibition,serotonin 5-HT2B binding,36%
same,inhibition,serotonin transporter binding,6%
same,inhibition,sigma 1 binding,31%
